Source: PubChem BioAssay
GBA activity: alters purified human glucocerebrosidase activity. P04062. 48,000 compounds, 1.1% hits. purified enzyme, resorufin glucoside fluorescence (screen aimed at inhibitors), 20 min. AID 360. Potency, µM; in the data active = potency below about 15 µM;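 also: the screen sought inhibitors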
Target sequence (P04062 whole entry, looked up): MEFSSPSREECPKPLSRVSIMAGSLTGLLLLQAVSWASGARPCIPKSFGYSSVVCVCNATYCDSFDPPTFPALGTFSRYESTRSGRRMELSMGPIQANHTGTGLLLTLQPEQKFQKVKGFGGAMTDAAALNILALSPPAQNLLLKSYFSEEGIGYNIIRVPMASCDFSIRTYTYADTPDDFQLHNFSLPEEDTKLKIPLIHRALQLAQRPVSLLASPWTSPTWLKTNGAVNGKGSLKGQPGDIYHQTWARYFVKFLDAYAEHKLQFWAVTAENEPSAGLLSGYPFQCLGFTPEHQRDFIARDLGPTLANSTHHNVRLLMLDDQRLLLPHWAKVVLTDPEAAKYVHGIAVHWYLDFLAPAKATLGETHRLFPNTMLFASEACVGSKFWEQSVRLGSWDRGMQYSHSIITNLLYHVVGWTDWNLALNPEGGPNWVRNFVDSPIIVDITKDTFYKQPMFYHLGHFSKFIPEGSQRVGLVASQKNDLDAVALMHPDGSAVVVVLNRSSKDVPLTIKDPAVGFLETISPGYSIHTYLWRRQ
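Wild-type enzyme at 0.2 nM final in 50mM citric acid/KH2PO4, 10mM sodium taurocholate, 0.01% tween-20, pH 5.9, with resorufin beta-D-glucopyranoside at 30 uM final. Compounds titrated, 20 min at RT, red fluorescence read; AC50 from titration.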
Numbers stand for hits; i = inactive. This is one part of a sample in which hits are shown more often than they occur.

SMILES	GBA activity
Cn1cc(C(=O)N2CCN(C(=O)c3ccco3)CC2)c2c3ccccc3n(C)c2c1=O	i
CC1CCCC(C)N1CCNC(=O)CCn1nc(-c2ccccc2)ccc1=O (centres undefined)	i
CCc1nnc(NC(=O)c2ccc(-c3cccc(C(F)(F)F)c3)o2)s1	1.84
O=C(CC1(C(F)(F)F)OCCO1)Nc1ccc2c(c1)OCO2	i
CCc1nnc(NC(=O)CSc2nnc(COc3ccccc3)n2Cc2ccccc2)s1	i
COc1ccc(-c2cc(C(=O)NCC(C)C)no2)cc1	i
C=CCn1c(-c2c[nH]c3ccccc23)n[nH]c1=S	i
CC(C)c1ccc(NC(=O)N2CCC(c3nc4ccccc4o3)CC2)cc1	i
CCOc1ccc(C2C(C#N)=C(N)Oc3cc(C)n(CCN(C)C)c(=O)c32)cc1OCC (centres undefined)	i
CCCCN(C)S(=O)(=O)c1ccc(C(=O)Nc2nnc(-c3cccs3)o2)cc1	8.2
CCn1c(Cc2c(C)[nH]c3ccccc23)n[nH]c1=S	i
CCOC(=O)c1[nH]c(C)c(C(=O)NC(C)(C)C)c1C	i
CCOC(=O)c1c(C)[nH]c(C(=O)COC(=O)CCC(=O)c2ccc3c(c2)OCCO3)c1C	11.4
Brc1cnc(N2CCCC2)nc1N1CCOCC1	14.6
Oc1ccc(Nc2nc(N3CCCC3)c3ccccc3n2)cc1	8.85
Cc1cc(NC(=O)c2ccc3nc(-c4ccccc4)c(-c4ccccc4)nc3c2)no1	14
COc1cccc(N2CCN(Cc3nc(N)nc(Nc4ccccc4)n3)CC2)c1	2.9
CCCCN(CCCC)S(=O)(=O)c1ccc(C(=O)Nc2nnc(CSC)o2)cc1	i
CC(=O)C(C(C)=O)c1c(Cl)c(O)c(O)c2c(C(=O)c3ccccc3)coc12	i
Nc1nc(N2CCN(C/C=C/c3ccccc3)CC2)nc2ccccc12	8.42
CCCC(C(=O)NCc1ccco1)N(C(=O)CNS(=O)(=O)c1ccccc1)c1ccccc1OC (centres undefined)	15
COc1nc(N2CCCC2)nc(-n2cc(-c3ccccc3)nn2)n1	i
COc1cc(NC(=O)NCc2ccncc2)cc(OC)c1OC	i
Cc1n[nH]c(C)c1S(=O)(=O)Nc1ccc2c(c1)OCCO2	i
Cc1cccc(Nc2nc(N)nc(CN3CCN(c4ccccc4F)CC3)n2)c1	1.4
SMILES	GBA activity
C/C=C(\C)CN1CCN(c2ccccc2F)CC1	i
CCc1nnc(NC(=O)c2ccc(COc3ccc(C)cc3)o2)s1	i
O=C1OC(Nc2ccc(F)cc2F)c2ccccc21 (centres undefined)	i
COC(=O)Cc1cc(=O)[nH]c(/N=C(/NC(=O)c2ccccc2)Nc2ccccc2C)n1	i
COC(=O)c1ccc2c(c1)N(Cc1nc(-c3ccc(Cl)cc3)oc1C)C(=O)C1CCCN21 (centres undefined)	i
CN1CCN(Cc2nc(N)nc(Nc3ccc4c(c3)OCCO4)n2)CC1	i
O=C1C2C3C=CC(C3)C2C(=O)N1CNc1ccc(O)cc1 (centres undefined)	12
CCCn1cnc2c(c1=O)c1nc3ccccc3nc1n2CCC1=CCCCC1	i
CCOc1cc2[nH]c(=O)n(CCCCC(=O)NC3CCCCC3)c(=O)c2cc1OCC	i
COc1cccc(C2C3=C(CCCC3=O)Nc3nc4ccccc4n32)c1OC (centres undefined)	i
Oc1ccccc1Oc1ncc(Br)c(N2CCOCC2)n1	i
COc1ccc(C)cc1NC(=O)CN1CCN(c2ccccc2F)CC1	i
CCOC(=O)c1[nH]c(C(=O)O)c(CCN(CC)CC)c1C	i
CC(C)Cn1c(N)c(C(=O)CSc2ccc3c(c2)OCCO3)c(=O)n(C)c1=O	i
Cc1noc(C)c1CSc1ncnc2ccccc12	i
COc1ccccc1N1CCN(c2ncnc3c2oc2ccccc23)CC1	i
CCOC(=O)c1c(C)[nH]c(C(=O)COC(=O)C2CC2C)c1C (centres undefined)	7.76
Cc1ccc(-c2nnn(CC(=O)Nc3ccccc3-c3ccccc3)n2)c(-n2cnnn2)c1	i
CCOC(=O)c1nn(-c2ccc3c(c2)OCO3)cc1O	i
CCc1nc2ccccc2c(=O)n1CCCCn1c(CC)nc2ccccc2c1=O	i
CCCn1cnc2c(c1=O)c1nc3ccccc3nc1n2CCc1ccccc1	7
N#CC1=C(SCC(=O)NC23CC4CC(CC(C4)C2)C3)NC(=O)C(C#N)C12CCCCC2 (centres undefined)	6.16
COc1ccc(C2C(C(=O)N3CCN(c4ccccc4)CC3)c3ccccc3C(=O)N2C)cc1 (centres undefined)	i
COc1ccc2cc3cc(C(=O)NCC4COc5ccccc5O4)oc3nc2c1 (centres undefined)	i
O=C(Nc1nc(-c2ccc(S(=O)(=O)N3CCCCCC3)cc2)cs1)c1cccs1	14
SMILES	GBA activity
COc1ccc(-c2onc3ccc(Cl)cc23)cc1OC	i
O=C(c1cc2c(=O)oc3ccccc3c2s1)N1CCN(c2ccccn2)CC1	i
CCn1cc(C(C)NC(=O)COc2ccc(Cl)cc2C)c(C)n1 (centres undefined)	i
CCOC(=O)c1c(C)[nH]c(C(=O)COC(=O)c2ccncc2)c1C	i
CCc1nnc(NC(=O)c2ccc(S(=O)(=O)N3CCN(Cc4ccccc4)CC3)cc2)s1	i
Cc1ccc(CNC(=O)CSc2nc(N3CCCCC3)nc(N3CCCCC3)n2)cc1	i
CCCNC(=O)N1CCN(S(=O)(=O)c2ccc(C)c(C)c2)CC1	i
COc1cc(S(=O)(=O)N2CCN(C(=O)c3ccccc3F)CC2)c(OC)cc1NC(C)=O	i
O=C1NCCCC1C(=O)N1CCN(C(=O)C2CCCNC2=O)CC1 (centres undefined)	i
NC(=O)CN1C(=O)C2C3C=CC(C3)C2C1=O (centres undefined)	i
Cc1cccc(C)c1NC(=O)C(c1cccs1)N(Cc1ccco1)C(=O)Cn1nnc2ccccc21 (centres undefined)	i
Cc1ccc([C@@H]2C3COCC=C3C(C#N)=C(N)C2(C#N)C#N)o1 (some centres undefined)	i
O=C(Nc1nc(-c2ccccc2)cs1)C1CCCN(S(=O)(=O)c2ccccc2)C1 (centres undefined)	i
c1cnc(N2CCN(c3ncnc4c3oc3ccccc34)CC2)nc1	5.7
O=C(NCC1COc2ccccc2O1)Nc1ccccc1F (centres undefined)	i
N#CC1=C(N)N(c2ccc(Br)cc2)C2=C(C(=O)CCC2)C1c1cccnc1 (centres undefined)	i
O=C(CSc1nc2ccccc2c(=O)n1Cc1ccco1)c1ccc(F)cc1	i
CCn1c2ccccc2c2nnc(SCC(=O)N3CC(C)OC(C)C3)nc21 (centres undefined)	i
Cc1cccc(C(=O)NCCN2CCN(c3ccccc3)CC2)c1	i
CN(C(=O)c1ccc(NC(=O)c2cnccn2)cc1)C1CCCCC1	i
N#Cc1ccccc1CSc1nc(N2CCCCC2)nc(N2CCCCC2)n1	i
COc1cccc(OC)c1C(=O)Nc1ccc(N2CCN(S(C)(=O)=O)CC2)cc1	i
COCCn1c(=O)[nH]c2cc(C(=O)NCCN3CCN(c4ccc(OC)cc4)CC3)ccc2c1=O	i
CCOC(=O)c1cnn(-c2cc(C)c3cc(C)cc(C)c3n2)c1N	i
COc1ccc(C(=O)CSc2nnc(CNC(=O)c3ccc(OC)c(OC)c3)n2C)cc1	i
SMILES	GBA activity
O=S(=O)(Cc1ccccc1)N1CCN(C/C=C/c2ccccc2)CC1	i
Cc1cc(S(=O)(=O)NCCN(C)C)c(C)s1	i
CCOc1ccc2cc(C#N)c(SCC(=O)NC(C)CC)nc2c1 (centres undefined)	i
COc1ccc(-c2noc(-c3cccc(Cl)c3)n2)cc1OC	i
COC(=O)c1ccc(N2CCN(C)CC2)c(NC(=O)c2cc3ccccc3o2)c1	i
CCc1nnc(NC(=O)C2CCN(S(=O)(=O)Cc3ccccc3)CC2)s1	4.3
CCOC(=O)c1cc2occc2n1CC(=O)Nc1ccc(OC)cc1OC	i
CCC1Cc2c(nc3c4c(nc(N5CCOCC5)c(C#N)c24)NC(C)=N3)O1 (centres undefined)	i
CC(O)c1nc2ccccc2n1C1CCCCC1 (centres undefined)	i
O=C(NCc1cccs1)C1CCCN(c2nc3ccccc3o2)C1 (centres undefined)	i
O=C(CSc1nc2cc(Cl)ccc2o1)c1cccs1	i
